PubChem BioAssay (NCI)
Several values for one entry are separate records, joined by “and”; a condition that tells them apart may be missing. Equal entries are not always repeated. The panel holds about 83,000 compounds, 20% with a hit somewhere; the sample as a whole holds those more often.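 Method: cells in 96-well plates; compound added at one concentration; 48 h incubation; percent growth measured; values under 10 scored active.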 A number with no mark means an inactive call. Activity calls are given as the source filed them.

system: HL-60(TB) leukemia; test: NCI-60 one-dose screen, 48 h (100 = growth as untreated, 0 = no growth, -100 = all killed); details: 10 µM unless noted

| SMILES | growth |
| --- | --- |
| CCN(CCNS(C)(=O)=O)c1ccc(N)c(C)c1 | 11.5% and 77.3% |
| N#Cc1cccc(NC(=O)c2oc3ccccc3c2-c2cnn(-c3ccccc3)c2)c1 | -22.2% [50 µM] (active) |
| O=c1c(/C=C/c2ccco2)nnc(SCCN2CCOCC2)n1/N=C/c1ccc([N+](=O)[O-])cc1 | 87.9% |
| ClCc1ccc(-c2ccc(Cn3cnc4c(Cl)nc(Cl)nc43)cc2)cc1 | -53.7% (active) |
| Cc1oc2nc[nH]c(=O)c2c1C(=O)/C=C/c1ccc(Cl)cc1 | -47.8% (active) |
| COc1ccc(Nc2nc(N/N=C/c3ccc(O)cc3)nc(Nc3ccc([N+](=O)[O-])cc3)n2)cc1 | 116% |
| COc1cc(C2CC(=O)c3c(C)nn(-c4nc5ccccc5[nH]4)c3C2)cc(OC)c1OC (stereo not drawn) | 132% |
| C=C(C)[C@@H]1CC[C@]2(C(=O)NCC(=O)OC)CC[C@]3(C)[C@H](CC[C@@H]4[C@@]5(C)Cc6c([nH]c7ccccc67)C(C)(C)[C@@H]5CC[C@]43C)[C@@H]12 | 64.8% |
| C/C(=N\NC(=O)c1ccccc1O)c1cccc(/C(C)=N/NC(=O)c2ccccc2O)n1 | 6.42% (active) |
| CC1=CSC2=NC(c3ccc(Cl)c(Cl)c3)=CC(c3ccc(Cl)cc3)N12 (stereo not drawn) | 47.7% |
| CCCCCC(=O)Oc1ccc(/C(=C(\C)c2ccc(OC)cc2)c2ccc(OCCN3CCCCC3)cc2)cc1 | 42.7% |
| O=C(Nn1c2c(sc1=NCc1ccccc1)C(=O)c1ccccc1C2=O)c1cc2ccc1CCc1ccc(cc1)CC2 | 27% |
| O=C(Oc1cccc(OC(=O)c2ccccc2)c1)c1ccccc1 | 73% and 114% |
| CCN(CC)CCCC(C)Nc1ccnc2cc(Oc3ccccc3)ccc12 (stereo not drawn) | 69% and 97.8% |
| C#Cc1ccccc1NC(=O)c1sc2nc3c(cc2c1N)CCCCCC3 | 92.7% |
| N#C/C(=C\c1ccc(-c2ccc(Cl)cc2)o1)C(=O)Nc1ncc(Cc2ccc(Cl)cc2)s1 | 80.1% |
| Cc1ccc(Nc2cc(N)nc(N)n2)cc1Cl | 98.7% |
| C[C@]12C[C@H]1CC[C@]1(C)[C@@H]2CC[C@@]23C[C@H](CC[C@H]21)[C@@](O)(CO)C3 | 103% |
| Cc1ccc(C(=O)NN)cc1 | 124% |
| CN1CCN(Cc2ccc(NC(=O)c3cncc(C#Cc4cnccc4C(F)(F)F)c3)cc2C(F)(F)F)CC1 | 38.4% |
| CCCCCCCCCCCCCCCCCCOc1ccccc1CC(=O)OCCC[N+](C)(C)C | 9.1% (active) |
| C#CCOc1ccc2ncnc(Nc3cccc(NC(=O)C=C)c3)c2c1 | 63.1% |
| CCCC(=O)Oc1ccc(/C(=C(\C)c2ccc(Cl)cc2)c2ccc(OCCN(CC)CC)cc2)cc1 | -49.1% (active) |
